# In the supplement of paper PMC9794691:
# ± gives the standard deviation of the averaged measurements.
# Test system: PC9
# Experiment: area under confluence curve of osimertinib + compound combination regimen (DTP regrowth); compare to osimertinib-only DTP control AUC of the same experiment (AUC (confluence x time, arbitrary))
# Protocol: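 compare to osimertinib-only DTP control AUC of the same experiment; Long-term drug-tolerant persister (DTP) screen in EGFR-mutant NSCLC cell lines in 48-well plates. The test compound was given at one fixed dose with osimertinib, either upfront (from day 0 to the DTP stage at 10-21 days, then drug-free medium) or sequentially (osimertinib alone to the DTP stage, then the test compound). IncuCyte confluence was tracked until osimertinib-only controls regrew, and AUC was computed in Prism. AUC scale depends on experiment duration, so each row carries the same-experiment osimertinib-only DTP and DMSO control AUCs; combination activity = control minus combo AUC. Osimertinib dose not stated.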
# [1] = test compound dose 10 nM, dosing schedule: sequential, osimertinib-only DTP control AUC in same experiment: 14708, DMSO control AUC in same experiment: 21341
# [2] = test compound dose 10 nM, dosing schedule: upfront, osimertinib-only DTP control AUC in same experiment: 21313, DMSO control AUC in same experiment: 21341
smiles,measurement,setting,value
Cn1cc(CNCC2CCN(c3ncc(C(=O)NO)cn3)CC2)c2ccccc21 [Quisinostat] + C=CC(=O)Nc1cc(Nc2nccc(-c3cn(C)c4ccccc34)n2)c(OC)cc1N(C)CCN(C)C [osimertinib],area under confluence curve,"test compound dose 10 nM, dosing schedule: sequential, osimertinib-only DTP control AUC in same experiment: 10175, DMSO control AUC in same experiment: 27958",2060
same,area under confluence curve,"test compound dose 10 nM, dosing schedule: sequential, osimertinib-only DTP control AUC in same experiment: 13992, DMSO control AUC in same experiment: 30002",4770
same,area under confluence curve,[1],2700
same,area under confluence curve,"test compound dose 10 nM, dosing schedule: upfront, osimertinib-only DTP control AUC in same experiment: 16134, DMSO control AUC in same experiment: 27958",1380
same,area under confluence curve,[2],6010
same,area under confluence curve,"test compound dose 10 nM, dosing schedule: upfront, osimertinib-only DTP control AUC in same experiment: 22377, DMSO control AUC in same experiment: 30002",4720
CC(=O)Nc1cccc(-n2c(=O)n(C3CC3)c(=O)c3c(Nc4ccc(I)cc4F)n(C)c(=O)c(C)c32)c1 [Trametinib] + C=CC(=O)Nc1cc(Nc2nccc(-c3cn(C)c4ccccc34)n2)c(OC)cc1N(C)CCN(C)C [osimertinib],area under confluence curve,"test compound dose 10 nM, dosing schedule: sequential, osimertinib-only DTP control AUC in same experiment: 14554, DMSO control AUC in same experiment: 49189",10400
same,area under confluence curve,[1],3390
same,area under confluence curve,[2],6970
same,area under confluence curve,"test compound dose 10 nM, dosing schedule: upfront, osimertinib-only DTP control AUC in same experiment: 24473, DMSO control AUC in same experiment: 49189",9410
C[C@@]1(C(=O)Nc2ccc(F)nc2)CCCN1c1nc(Nc2cc(C3CC3)n[nH]2)c2cccn2n1 + C=CC(=O)Nc1cc(Nc2nccc(-c3cn(C)c4ccccc34)n2)c(OC)cc1N(C)CCN(C)C [osimertinib],area under confluence curve,"test compound dose 100 nM, dosing schedule: sequential, osimertinib-only DTP control AUC in same experiment: 1963, DMSO control AUC in same experiment: 30580",219 ± 17
same,area under confluence curve,"test compound dose 100 nM, dosing schedule: sequential, osimertinib-only DTP control AUC in same experiment: 12502, DMSO control AUC in same experiment: 49143",7400
same,area under confluence curve,"test compound dose 100 nM, dosing schedule: sequential, osimertinib-only DTP control AUC in same experiment: 14708, DMSO control AUC in same experiment: 21341",3460
same,area under confluence curve,"test compound dose 100 nM, dosing schedule: upfront, osimertinib-only DTP control AUC in same experiment: 8618, DMSO control AUC in same experiment: 30580",4520 ± 430
same,area under confluence curve,"test compound dose 100 nM, dosing schedule: upfront, osimertinib-only DTP control AUC in same experiment: 21313, DMSO control AUC in same experiment: 21341",7730
same,area under confluence curve,"test compound dose 100 nM, dosing schedule: upfront, osimertinib-only DTP control AUC in same experiment: 28310, DMSO control AUC in same experiment: 49143",13100
CCN1CCN(Cc2ccc(Nc3ncc(F)c(-c4cc(F)c5nc(C)n(C(C)C)c5c4)n3)nc2)CC1 [Abemaciclib] + C=CC(=O)Nc1cc(Nc2nccc(-c3cn(C)c4ccccc34)n2)c(OC)cc1N(C)CCN(C)C [osimertinib],area under confluence curve,"test compound dose 100 nM, dosing schedule: sequential, osimertinib-only DTP control AUC in same experiment: 10725, DMSO control AUC in same experiment: 30578",2310
same,area under confluence curve,"test compound dose 100 nM, dosing schedule: sequential, osimertinib-only DTP control AUC in same experiment: 15163, DMSO control AUC in same experiment: 28684",7750
same,area under confluence curve,"test compound dose 100 nM, dosing schedule: sequential, osimertinib-only DTP control AUC in same experiment: 23366, DMSO control AUC in same experiment: 88996",7100
same,area under confluence curve,"test compound dose 100 nM, dosing schedule: upfront, osimertinib-only DTP control AUC in same experiment: 10245, DMSO control AUC in same experiment: 30578",6070
same,area under confluence curve,"test compound dose 100 nM, dosing schedule: upfront, osimertinib-only DTP control AUC in same experiment: 21337, DMSO control AUC in same experiment: 28684",15800
same,area under confluence curve,"test compound dose 100 nM, dosing schedule: upfront, osimertinib-only DTP control AUC in same experiment: 29852, DMSO control AUC in same experiment: 88996",6410
CN1CCN(CCOc2cc(OC3CCOCC3)c3c(Nc4c(Cl)ccc5c4OCO5)ncnc3c2)CC1 [Saracatinib] + C=CC(=O)Nc1cc(Nc2nccc(-c3cn(C)c4ccccc34)n2)c(OC)cc1N(C)CCN(C)C [osimertinib],area under confluence curve,"test compound dose 300 nM, dosing schedule: sequential, osimertinib-only DTP control AUC in same experiment: 9267, DMSO control AUC in same experiment: 19507",4570
same,area under confluence curve,"test compound dose 300 nM, dosing schedule: sequential, osimertinib-only DTP control AUC in same experiment: 12589, DMSO control AUC in same experiment: 28243",8930
same,area under confluence curve,"test compound dose 300 nM, dosing schedule: upfront, osimertinib-only DTP control AUC in same experiment: 10534, DMSO control AUC in same experiment: 19507",1600
same,area under confluence curve,"test compound dose 300 nM, dosing schedule: upfront, osimertinib-only DTP control AUC in same experiment: 16088, DMSO control AUC in same experiment: 28243",16200
Oc1nc(-c2ccc(C(F)(F)F)cc2)nc2c1CSCC2 + C=CC(=O)Nc1cc(Nc2nccc(-c3cn(C)c4ccccc34)n2)c(OC)cc1N(C)CCN(C)C [osimertinib],area under confluence curve,"test compound dose 300 nM, dosing schedule: sequential, osimertinib-only DTP control AUC in same experiment: 12502, DMSO control AUC in same experiment: 49143",9570
same,area under confluence curve,"test compound dose 300 nM, dosing schedule: upfront, osimertinib-only DTP control AUC in same experiment: 28310, DMSO control AUC in same experiment: 49143",8680
COc1ccc(CCc2nc3cc(-c4c(C)noc4C)ccc3n2C[C@H](C)N2CCOCC2)cc1Cl + C=CC(=O)Nc1cc(Nc2nccc(-c3cn(C)c4ccccc34)n2)c(OC)cc1N(C)CCN(C)C [osimertinib],area under confluence curve,"test compound dose 1000 nM, dosing schedule: sequential, osimertinib-only DTP control AUC in same experiment: 4730, DMSO control AUC in same experiment: 72888",6290
same,area under confluence curve,"test compound dose 1000 nM, dosing schedule: sequential, osimertinib-only DTP control AUC in same experiment: 9508, DMSO control AUC in same experiment: 26668",9310
same,area under confluence curve,"test compound dose 1000 nM, dosing schedule: sequential, osimertinib-only DTP control AUC in same experiment: 12065, DMSO control AUC in same experiment: 48219",13500
same,area under confluence curve,"test compound dose 1000 nM, dosing schedule: upfront, osimertinib-only DTP control AUC in same experiment: 8775, DMSO control AUC in same experiment: 72888",20400
same,area under confluence curve,"test compound dose 1000 nM, dosing schedule: upfront, osimertinib-only DTP control AUC in same experiment: 11298, DMSO control AUC in same experiment: 26668",10700
same,area under confluence curve,"test compound dose 1000 nM, dosing schedule: upfront, osimertinib-only DTP control AUC in same experiment: 22645, DMSO control AUC in same experiment: 48219",37300
CN1CCN(c2nc(C3=C(c4c[nH]c5ccccc45)C(=O)NC3=O)c3ccccc3n2)CC1 [Sotrastaurin] + C=CC(=O)Nc1cc(Nc2nccc(-c3cn(C)c4ccccc34)n2)c(OC)cc1N(C)CCN(C)C [osimertinib],area under confluence curve,"test compound dose 1000 nM, dosing schedule: sequential, osimertinib-only DTP control AUC in same experiment: 10175, DMSO control AUC in same experiment: 27958",9060
same,area under confluence curve,"test compound dose 1000 nM, dosing schedule: upfront, osimertinib-only DTP control AUC in same experiment: 16134, DMSO control AUC in same experiment: 27958",10800
C[C@@H](c1ccc2nccn2c1)n1nnc2ncc(-c3cnn(C)c3)nc21 [Savolitinib] + C=CC(=O)Nc1cc(Nc2nccc(-c3cn(C)c4ccccc34)n2)c(OC)cc1N(C)CCN(C)C [osimertinib],area under confluence curve,"test compound dose 1000 nM, dosing schedule: sequential, osimertinib-only DTP control AUC in same experiment: 12535, DMSO control AUC in same experiment: 43316",7800
same,area under confluence curve,"test compound dose 1000 nM, dosing schedule: upfront, osimertinib-only DTP control AUC in same experiment: 15354, DMSO control AUC in same experiment: 43316",11900
COc1cc2nc(C)nc(N[C@H](C)c3cc(N)cc(C(F)(F)F)c3)c2cc1O[C@H]1CCOC1 + C=CC(=O)Nc1cc(Nc2nccc(-c3cn(C)c4ccccc34)n2)c(OC)cc1N(C)CCN(C)C [osimertinib],area under confluence curve,"test compound dose 1000 nM, dosing schedule: sequential, osimertinib-only DTP control AUC in same experiment: 15163, DMSO control AUC in same experiment: 28684",11600
same,area under confluence curve,"test compound dose 1000 nM, dosing schedule: upfront, osimertinib-only DTP control AUC in same experiment: 21337, DMSO control AUC in same experiment: 28684",11000
